# According to PubChem BioAssay (Tox21):
# Inconclusive results are not listed. Calls of active or inactive are those of the source. The call rests on the fitted dose curve.
# Test: p53 small molecule agonists, cell-based qHTS assay with rat liver microsomes (AID 1963578)
# Details: HCT-116 p53RE-bla, beta-lactamase ratio, 16 h; series mostly up to 66 µM; activation: at the top concentration
# From the text: U.S. Tox21 Program National Center for Advancing Translational Sciences [NCATS] Division of Preclinical Innovation [DPI] U.S. Environmental Protection Agency [EPA] National Institutes of Environmental Health Sciences [NIEHS] National Toxicology Program [NTP] U.S. Food and Drug Administration [FDA] Tox21 Assay Overview: p53, a tumor suppressor protein, is activated following cellular insult, including DNA damage and other cellular stresses. The activation of p53 regulates cell fate by inducing DNA repair, cell cycle arrest, apoptosis, or cellular senescence. The activation of p53, therefore, is a good indicator of DNA damage and other cellular stresses. […] The activation of the reporter gene under culture conditions can be detected by fluorescence intensity. This cell line was used to screen the Tox21 10K compound library in the condition of presence of rat liver microsomes and to identify agonists that activate the p53 signaling pathway after in vitro metabolic activation (Ooka et al., Archive of Toxicology 96:1975-1987, 2022).
# Tox21 Assay Protocol Summary: The p53RE-bla cells were dispensed at 4,000cells/3ul/well in 1536-well black-clear bottom plates. After the assay plates were incubated at 37 C, 5% CO2 incubator for 5 hours, 23 nL of compounds dissolved in DMSO, positive controls or DMSO only was transferred to the assay plate. Following compound addition, 3 uL of rat liver microsomes (Molecular Toxicology, Boone, NC) at final concentration of 0.5 mg/mL and 1uL of Beta-Nicotinamide adenine dinucleotide 2-phosphate (NADPH) at final concentration of 0.5 mg/mL were transferred to the assay plate. The plates were incubated at 37 C for 16 hours. 1 uL of LiveBLAzer detection mixture was added to each well and the plates were incubated at room temperature in the dark for 2 h.
# On the % scale 0 is the no-effect control and ±100 the full control effect.
row,SMILES,activation
1,O=C(O)CCNC(=O)c1ccccc1,0.326% [at 30.3 µM] (inactive)
2,c1ccc(CN(CC2=NCCN2)c2ccccc2)cc1,-2.64% [at 30.3 µM] (inactive)
3,Cc1ccccc1C#N,-1.84% (inactive)
4,O=C1OCCN1/N=C/c1ccc([N+](=O)[O-])o1,0.0143% [at 30.3 µM] (inactive)
5,CCCCC(=O)O[C@]1(C(=O)CO)[C@H](C)C[C@H]2[C@@H]3CCC4=CC(=O)C=C[C@]4(C)[C@@]3(F)[C@@H](O)C[C@@]21C,-3.33% [at 30.3 µM] (inactive)
6,COc1ccc(/C(C)=C/C(=O)O)c(OC)c1,1.38% [at 30.3 µM] (inactive)
7,CCC(C(=O)O)c1ccc(N2Cc3ccccc3C2=O)cc1 (stereo not given),0.0479% [at 30.3 µM] (inactive)
8,CCOC(=O)CCc1ccccc1,0.389% (inactive)
9,CCCCN1C=CN(C)C1,0.456% [at 13.6 µM] (inactive)
10,Nc1cc(S(=O)(=O)O)ccc1O,1.17% (inactive)
11,OCCCCCCO,0.0186% (inactive)
12,CCc1cccc(C)c1N(C(=O)CS(=O)(=O)O)C(C)COC (stereo not given),-4.72% (inactive)
13,Cc1ccc(=O)n(-c2ccccc2)c1,0.0881% [at 30.3 µM] (inactive)
14,CN(C)C(=O)C1(N2CCCCC2)CCN(CC[C@@]2(c3ccc(Cl)c(Cl)c3)CN(C(=O)c3ccccc3)CCO2)CC1,-2.66% (inactive)
15,CNS(=O)(=O)Cc1ccc2[nH]cc(CCN(C)C)c2c1,-1.71% [at 30.3 µM] (inactive)
16,C[C@H](CCC(=O)NCC(=O)O)[C@H]1CC[C@H]2[C@@H]3[C@H](O)C[C@@H]4C[C@H](O)CC[C@]4(C)[C@H]3C[C@H](O)[C@]12C,-0.795% (inactive)
17,CCc1nn(C2CCCCC2)c2cc(C3(C#N)CCC(C(=O)O)CC3)ccc12 (stereo not given),-1.07% (inactive)
18,CCOC(=O)Cc1cccc2ccccc12,0.317% (inactive)
19,CCCCCCCCCC(=O)OCC,0.0865% (inactive)
20,CN(C)CCN1C(=O)c2ccccc2N(C)c2ccccc21,5.93% [at 30.3 µM] (inactive)

row,SMILES,activation
1,CCOCCn1c(C2CCN(CCc3ccc(C(C)(C)C(=O)O)cc3)CC2)nc2ccccc21,-0.452% [at 30.3 µM] (inactive)
2,Oc1cn2c(n1)Nc1ccc(Cl)c(Cl)c1C2,-0.253% [at 13.6 µM] (inactive)
3,CC(C)OC(=O)C(C)N(C(=O)c1ccccc1)c1ccc(F)c(Cl)c1 (stereo not given),1.67% (inactive)
4,CN1CCN(c2cc3c(cc2F)c(=O)c(C(=O)O)cn3-c2ccc(F)cc2)CC1,-4.48% [at 30.3 µM] (inactive)
5,C=CCn1c(=O)n(CC=C)c(=O)n(CC=C)c1=O,0% (inactive)
6,C[N+](C)(C)CCCCCCCCCC[N+](C)(C)C,0.313% [at 30.3 µM] (inactive)
7,CCCCCCCC[N+](CCCCCCCC)(CCCCCCCC)CCCCCCCC,0.836% (inactive)
8,CC(C(=O)O)c1ccc(C(=O)c2ccccc2)s1 (stereo not given),-0.493% [at 30.3 µM] (inactive)
9,Cc1c(F)cc2c(=O)c(C(=O)O)cn3c2c1CCC3C (stereo not given),-0.627% [at 30.3 µM] (inactive)
10,c1cc2c3c(c1)ccc1cccc(c13)C2,8.95% (inactive)
11,CCCCCOc1ccc(C2SC(=O)NC2=O)cc1OCC (stereo not given),1.88% [at 30.3 µM] (inactive)
12,C1CC(COCC2CO2)CCC1COCC1CO1 (stereo not given),0.2% (inactive)
13,O=C(O)c1cc(Cl)cc(Cl)c1O,-2.14% (inactive)
14,Cc1cc2c(cc1S(N)(=O)=O)S(=O)(=O)CCC2,0.0496% [at 30.3 µM] (inactive)
15,CC(CC1c2ccccc2CCc2ccccc21)CN(C)C (stereo not given),4.92% [at 30.3 µM] (inactive)
16,NC(=O)C(=O)N/N=C/c1ccc([N+](=O)[O-])o1,4.23% [at 30.3 µM] (inactive)
17,CCC(=O)O[C@]1(C(=O)SCF)[C@H](C)C[C@H]2[C@@H]3C[C@H](F)C4=CC(=O)C=C[C@]4(C)[C@@]3(F)[C@@H](O)C[C@@]21C,-0.118% [at 30.3 µM] (inactive)
18,NC(=O)c1ccncc1,-1.28% (inactive)
19,c1cc(N(CC2CO2)CC2CO2)ccc1Cc1ccc(N(CC2CO2)CC2CO2)cc1 (stereo not given),-0.24% (inactive)
20,CC(=O)Nc1ccc(S(N)(=O)=O)cc1,-0.354% (inactive)
